This is an account of results in PubChem BioAssay AID588343 (Broad Institute, 2011).

Screen size: about 1,200 compounds; about 650 (54%) were called active. Another 5% or so got no clear call; they are omitted.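 How the source made its calls: active means signal-lowering curve whose fitted half-maximal concentration is at or below ten times the top valid dose tested; inconclusive means flat curve with 30 to 70% inhibition, or poor fit; inactive means signal increase, flat within 30%, or potency beyond limit.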 So high a share suggests a set chosen from earlier hits. These entries were drawn from the full list. Where a call stands in place of a potency, no number is given. Potency and affinity values are given separately.

This assay in a line: inhibitors of LMP1-driven NF-kB reporter, dose response, cell-based, HEK293, luciferase, cherry-pick (AID 588343). As to conditions: HEK293 LMP1 TES2 NF-kB luciferase reporter, 16 h; series mostly up to 35 µM. (In general: Reporter assays use an easily measured gene product as a stand-in for the process of interest.)
On to `COc1cc(NC(=S)N2CCN(CCO)CC2)cc(OC)c1`, for which the compound was classed as inactive.
Regarding `Cc1ccc(/C=N/NC(=O)c2cc(-c3ccccc3)nc3ccccc23)o1`, the call was inactive.
For `COC(=O)c1[nH]c2cccc(C)c2c1NC(=O)CN1CCCc2ccccc21`, the compound was classed as inactive.
As for `CCCCOc1ccc2c(c1)/C(=C(\C(Cl)=C(Cl)Cl)[N+](=O)[O-])N2`, the entry is “inactive”; as for `COCCNC(=O)C(=O)NCC1OCCN1C(=O)c1ccc(Cl)cc1` (centres undefined), “inactive”; as for `COCCCn1cnnc1SCC(=O)Nc1ccc(S(=O)(=O)N2CCCC2)cc1`, “inactive”.
As to `CNc1ccc(Br)cc(C(=O)/C=C/c2cccc(OC)c2)c1=O`, the compound was called inactive.
In the case of `CN(CCNC(=O)C1CCN(S(=O)(=O)N2CCOCC2)CC1)CCc1ccccc1`, the call was inactive.
Regarding `Cn1cccc1/C=N/n1c(-c2ccc(Cl)cc2Cl)n[nH]c1=S`, the result was inactive.
As for `COc1ccc(CN2C(=O)c3cccnc3C2Nc2cc(Cl)ccc2OC)cc1` (centres undefined), the entry is “inactive”; as for `O=C(COC(=O)c1cc2ccccc2cc1O)NCc1ccccc1`, “inactive”.
`COc1ccc(-c2nc(C)ncc2-c2ccccc2)c(O)c1`: the outcome was inactive.
Regarding `O=C(Nc1ccccn1)NC1CCCCC1`, the compound was classed as inactive.
Consider `Cc1ccc(NC(=O)NNS(=O)(=O)c2ccc(Br)cc2)cc1`, for which the compound was classed as inactive.
For the compound `CC1CN(c2cc(=O)n(-c3ccccc3)c(=O)[nH]2)CC(C)O1` (centres undefined), the compound was called inactive.
Turning to `Cc1ccc(-n2nc(C(=O)NCc3ccc(C)o3)c3c4ccccc4n(C)c3c2=O)cc1`, the call was inactive.
With `Nc1nc(N)nc(-c2cc(Cl)ccc2Cl)n1`, the call was inactive.
For the compound `COc1ccccc1NC(=O)Cn1nnc(-c2ccccc2NS(=O)(=O)c2ccccc2)n1`, the call was inactive.
With `CC1CCCN(C(=O)COC(=O)c2n[nH]c3ccccc23)C1` (centres undefined), the compound was called inactive.
Take `COc1ccc(S(=O)(=O)NCC(c2cccnc2)N2CCN(c3ccc(F)cc3)CC2)cc1C` (centres undefined): the compound was called inactive.
For the compound `COc1ccc(-c2[nH]ncc2/C=N\NS(=O)(=O)c2ccc(Cl)cc2)cc1`, the call was inactive.
For `CC1(C)CC(=O)C(CC2=C(O)CC(C)(C)CC2=O)=C(O)C1`, the result was inactive.
As for `CSc1ccccc1OCc1cc(C(=O)N2CCC[C@H]2C(N)=O)no1`, the entry is “inactive”.
For the compound `COc1ccccc1OCc1ccc(C(=O)c2ccccc2)cc1`, the outcome was inactive.
On to `Cc1ccc(C(=O)NCC(=O)N(C)Cc2cccc(F)c2)s1`, for which the outcome was inactive.
For the compound `CCCC(=O)C1=C(O)C(C(=O)OC)C(C)(C)CC1=Nc1ccncc1` (centres undefined), the result was inactive.
Regarding `CSc1ccccc1NC(=O)CN1CCCCC1C` (centres undefined), the compound was called inactive.
Regarding `CCSc1nnc(NC(=O)CCn2c(=O)oc3ccccc32)s1`, the result was inactive.
On to `O=C(CN1C(=O)c2ccccc2C1=O)NNC1=NS(=O)(=O)c2ccccc21`, for which the call was inactive.
Take `CCOc1cc(C(=O)OC(C)C(=O)Nc2ncc(Cl)cc2Cl)ccc1OCC(=O)N1CCOCC1` (centres undefined): the call was inactive.
For `Cc1onc(-c2c(Cl)cccc2Cl)c1C(=O)N[C@@H]1C(=O)N2[C@@H]1SC(C)(C)[C@@H]2C(=O)O`, the call was inactive.
For the compound `COc1ccccc1N1CCN(CCCNC(=O)C2CCCN(c3ncnc4c3nc3n4CCCCC3)C2)CC1` (centres undefined), the outcome was inactive.
Turning to `C=CCN1CCN(C(CC(C)C)c2nnnn2CCOC)CC1` (centres undefined), the call was inactive.
As for `Cn1c(CC(=O)Nc2ccc(F)cc2)nnc1SCC(=O)Nc1nncs1`, the entry is “inactive”; as for `O=C(Cn1nc(C(F)(F)F)c2c1CCC2)NC1CCCCC1`, “inactive”; as for `O=C(CCCN1C(=O)[C@H]2CC=CC[C@H]2C1=O)NCc1nc(-c2ccc(Cl)cc2)no1`, “inactive”.
As for `O=C(O)CCc1nc(-c2ccc(Cl)cc2)no1`, the entry is “inactive”; as for `Cc1ccccc1NC(=O)CN1C(=O)S/C(=C\c2cccn2-c2cccc(C(=O)O)c2)C1=O`, “inactive”.
As for `COc1ccc(NC(=O)CCS(=O)(=O)c2ccc3c(c2)CCN3C(C)=O)cc1`, the entry is “inactive”; as for `COc1ccc(N2C(=O)C(=O)/C(=C(/O)c3ccc(C)cc3)C2c2cccnc2)cc1` (centres undefined), “inactive”; as for `COC(=O)c1ccc(COc2ccccc2/C=C/C(=O)c2ccc(OCC(=O)O)cc2)cc1`, “inactive”.
In the case of `CC(=O)Nc1ccc(OCCCNC(=O)c2c(-c3ccccc3)noc2C)cc1`, the call was inactive.
Turning to `Cc1ccc(C)c(S(=O)(=O)N2CCN(CC(=O)N3CCc4ccccc4C3)CC2)c1`, the outcome was inactive.
In the case of `CCc1c(C)nc2cc(-c3ccc(OC)c(OC)c3)nn2c1NCC1CC1`, the compound was classed as inactive.
For the compound `NC(=O)C1(Nc2ccc([N+](=O)[O-])cc2)CCCC1`, the outcome was inactive.
Regarding `CCCCCC(=O)N1CCN(c2ccc(C(C)=O)cc2F)CC1`, the result was inactive.
As to `CCN(CC)Cc1cc(Nc2ccnc3cc(Cl)ccc23)ccc1O`, the result was inactive.
Take `O=C1CCC(C(=O)N2CCCCCC2)CN1CCc1ccc(Cl)cc1` (centres undefined): the outcome was inactive.
`O=C(C1CCCCC1)N1CCN(c2ncccn2)CC1`: the compound was called inactive.
`COc1ccc(OC)c2[nH]c(=O)c(CCNC(=O)c3ccc(S(=O)(=O)N(C)C)cc3)cc12`: the call was inactive.
`O=C(c1sc2cc([N+](=O)[O-])ccc2c1Cl)N1CCOCC1`: the outcome was inactive.
As to `COc1ccc(-c2cn3nc4c(nc3n2)CCCC4)cc1`, the result was inactive.
As for `O=C(CCC(=O)NNC(=O)Nc1cccc(Cl)c1)NCc1ccccc1`, the call was inactive.
As for `O=C(O)c1cccc(NC(=O)c2cn(-c3ccccc3)nc2-c2ccc(F)cc2)c1`, the entry is “inactive”; as for `CC(C)(C)c1cc(C(=O)NNC(=O)Nc2cccc(Cl)c2)n(Cc2ccccc2)n1`, “inactive”; as for `CC(CN1CCCCC1)OC(=O)c1ccc2c(c1)OCO2` (centres undefined), “inactive”.
For the compound `COc1cccc(CC(=O)NNC(=O)c2ccc3c(c2)OCO3)c1`, the call was inactive.
`COC(=O)C1=C(C)N(CCCC(=O)O)C(=O)NC1c1cccc(Cl)c1Cl` (centres undefined): the compound was classed as inactive.
Regarding `COc1ccc(CN(C(=O)c2nsc(Cl)c2Cl)C(C(=O)NC2CCCC2)c2ccc(C)cc2)cc1` (centres undefined), the compound was classed as inactive.
Regarding `Cn1cc(SCC(=O)NCC2CCCO2)c2ccccc21` (centres undefined), the compound was called inactive.
As for `CCc1nnc(NC(=O)c2ccc(S(=O)(=O)N3CCOCC3)cc2)s1`, the compound was classed as inactive.
As for `CN(Cc1ccc(F)cc1)C(=O)CN1CCN(S(=O)(=O)c2ccc3c(c2)OCCCO3)CC1`, the entry is “inactive”; as for `Cc1c(C=O)c2ccccn2c1C(=O)c1ccccc1Cl`, “inactive”; as for `COc1cc(/C=N/NC(=O)c2cccc(S(=O)(=O)N3CCOCC3)c2)cc(OC)c1O`, “inactive”.
With `Cc1ccc(S(=O)(=O)N2CCCCC2)cc1NC(=O)CNc1ccccc1N1CCCC1=O`, the call was inactive.
In the case of `CC(=O)c1ccccc1OCC(=O)Nc1cccc(S(=O)(=O)N2CCCC2)c1`, the call was inactive.
`Cc1ccc(-c2nnn(CC(=O)N(Cc3ccco3)C(C(=O)NC(C)(C)C)c3ccncc3)n2)o1` (centres undefined): the compound was called inactive.
Turning to `CCOC(=O)Cc1csc(N/N=C\c2ccc(N(C)C)cc2)n1`, the result was inactive.
As for `COc1ccc(/C=N/NC(=O)COc2ccccc2-c2ccccc2)cc1`, the outcome was inactive.
As for `COc1ccccc1C(=O)NC(=O)CSc1nnc(N)s1`, the entry is “inactive”; as for `Cc1ccc(N(Cc2cc3ccccc3[nH]c2=O)C(=O)c2ccco2)c(C)c1`, “inactive”.
Turning to `COc1ccc(N2CCN(CCNC(=O)CCCn3c(=O)[nH]c4cc(Cl)ccc4c3=O)CC2)cc1`, the compound was called inactive.
Regarding `Cc1ccc(CN2C(=O)CCC2C(=O)NCCCN2CCC(C)CC2)cc1` (centres undefined), the outcome was inactive.
Consider `COc1ccc(-c2nc(CS(=O)CC(=O)NCc3ccc(Cl)cc3)c(C)o2)cc1` (centres undefined), for which the call was inactive.
As to `CC1CC(C)CN(S(=O)(=O)c2ccc(NC(=O)CCN3C(=O)C4CC=CCC4C3=O)cc2)C1` (centres undefined), the outcome was inactive.
Turning to `CC1(C)CN(Cc2ccccc2)C(=O)[C@H]1CC(=O)Nc1ccccc1`, the outcome was inactive.
Consider `CC(C)(C)c1nc2c(s1)CCc1onc(-c3ccc(Br)cc3)c1-2`, for which the outcome was inactive.
In the case of `O=C(O)c1ccc(C=NNC(=O)c2cccc3ccccc23)cc1`, the compound was classed as inactive.
As for `CS(=O)(=O)Nc1ccc(C2=NN(S(C)(=O)=O)C(c3ccccc3)C2)cc1` (centres undefined), the compound was called inactive.
Regarding `CC(=O)NC(CCS(C)(=O)=O)C(=O)Nc1ccc(Cl)c(Cl)c1` (centres undefined), the call was inactive.
As for `Cc1cc(C)c(OCCn2ccnc2)c(C)c1`, the call was inactive.
`COCCn1c(SCCN2CCOCC2)nc2c1c(=O)[nH]c(=O)n2C`: the result was inactive.
In the case of `CN1CCN(C(=O)C2=C[C@@H](C(C)(C)C)C[C@@H](OCc3ccc(CO)cc3)O2)CC1`, the compound was classed as inactive.
`COC(=O)[C@H](C)[C@H]1C[C@]1(C)[C@H](NC(=O)OCc1ccccc1)c1ccccc1`: the result was inactive.
As to `Cc1nc(C)n(C(C)CNC(=O)c2ccco2)n1` (centres undefined), the outcome was inactive.
As for `O=C1CCCN2N=C(SCC(=O)Nc3ccc(Br)cc3)SC2=N1`, the entry is “inactive”.
For `CSc1nc(C)cc(C)c1C#N`, the result was inactive.
In the case of `CC(=O)c1ccc(-n2nnnc2SCC(=O)N2CCc3ccccc3C2)cc1`, the compound was classed as inactive.
Consider `CCSc1nnc(NC(=O)CSc2nnc(-c3c[nH]c4ccccc34)n2CC)s1`, for which the compound was classed as inactive.
Consider `Cc1cccc(S(=O)(=O)N2CCCc3ccccc32)c1`, for which the result was inactive.
Consider `COc1ccc(S(=O)(=O)N2CCN(CC(=O)Nc3cc(OC)cc(OC)c3)CC2)cc1`, for which the result was inactive.
Turning to `COc1ccc(C(=O)CN(CCC(=O)O)S(=O)(=O)c2ccc([N+](=O)[O-])cc2)cc1`, the compound was classed as inactive.
Consider `COc1cc(C(c2sc3nc(C)nn3c2O)N2CCc3ccccc3C2)cc(OC)c1OC` (centres undefined), for which the compound was called inactive.
As to `O=C(OCc1ccccc1F)c1cc2ccccc2cc1O`, the call was inactive.
As for `Nc1cc(=O)[nH]c(SCCSc2cc(Cl)ccc2Cl)n1`, the entry is “inactive”; as for `OCCN(CCO)CC(O)COCCC12CC3CC(CC(C3)C1)C2` (centres undefined), “inactive”.
Consider `CN=C1S/C(=C\c2ccc(O)c(Br)c2)C(=O)N1C`, for which the compound was classed as inactive.
In the case of `CC(=O)OCC(=O)[C@@]1(O)CC[C@H]2[C@@H]3CCC4=CC(=O)CC[C@]4(C)[C@H]3[C@@H](O)C[C@@]21C`, the compound was called inactive.
Consider `Cc1cccc(-n2c(O)c(C=Nc3c(C)n(C)n(-c4ccccc4)c3=O)c3ccccc3c2=O)n1`, for which the compound was classed as inactive.
For the compound `O=c1c(O)c(-c2ccc(O)c(O)c2)oc2cc(O)cc(O)c12`, the compound was called inactive.
Regarding `CN(Cc1ccccc1)c1nc(N)c([N+](=O)[O-])c(NCc2ccccc2)n1`, the outcome was inactive.
Take `COc1ccccc1C(=O)Nc1c[nH]c(=O)[nH]c1=O`: the compound was classed as inactive.
With `COc1ccc(N2Cc3cccc(C(=O)NC(C)CCc4ccco4)c3C2=O)cc1` (centres undefined), the call was inactive.
Consider `COc1ccc(N2C(=O)C(Cl)=C(NCc3ccccc3)C2=O)cc1`, for which the outcome was inactive.
